In ChEMBL document CHEMBL3988442, “University of Dundee, Small-Polar-MMV Screening Library” (2021) one finds Percent Effect data, which are given here for 115 molecules.

Hit rate of the full screen: of about 65,000 compounds, about 65 (0.1%) showed an effect of 50% or more. This is one part of a sample in which strong results are shown more often than they occur.

The target of the assay is Tryptophan--tRNA ligase (Mycobacterium tuberculosis (strain ATCC 25618 / H37Rv)) (UniProt P9WFT3). The assay is described as follows: Biochemical assay for Mt-TrpRS. More on the design: scale not given: direction of the effect not stated beside the values. The following applies: 10 µM. It is filed as functional.
Chain of Tryptophan--tRNA ligase (Mycobacterium tuberculosis (strain ATCC 25618 / H37Rv)) (P9WFT3 whole entry): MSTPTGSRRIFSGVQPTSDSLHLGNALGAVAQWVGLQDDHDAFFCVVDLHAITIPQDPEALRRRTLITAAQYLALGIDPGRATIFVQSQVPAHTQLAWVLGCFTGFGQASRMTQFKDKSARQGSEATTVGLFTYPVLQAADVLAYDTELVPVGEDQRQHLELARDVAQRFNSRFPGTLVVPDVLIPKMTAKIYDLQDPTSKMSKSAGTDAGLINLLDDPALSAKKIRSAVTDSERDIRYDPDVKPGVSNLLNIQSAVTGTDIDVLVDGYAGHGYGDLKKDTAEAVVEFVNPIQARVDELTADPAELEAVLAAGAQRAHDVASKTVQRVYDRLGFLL
On to `Cc1ccc(CNCc2nnc3n2CC(C(F)(F)F)CC3)o1` (stereo not given), for which the Percent Effect stood at -0.327%. Regarding `CN(Cc1nnc2n1CCC2)C(=O)c1ccc2c(c1)OCO2`, the Percent Effect amounted to -1.84%. To `c1cnc(-c2nc(CN3CCn4c(nnc4C4CC4)C3)cs2)nc1` belongs -3.46%; to `CCN1C[C@@H]2[C@@H](OC)CCN(C(=O)c3cc(C)nn3CC)[C@@H]2C1`, -1.95%. Consider `O=C(NCC1=CCCCC1)C(c1cccnc1)N1CCCC1` (stereo not given), for which the Percent Effect amounted to 51%. As to `CCn1c(C(=O)N2CCN(CC(C)O)CC2)cc2ccccc21` (stereo not given), the Percent Effect was 0.24%.

Regarding `CCCN1CCCC2(CCN(Cc3noc(C4CCCC4)n3)C2)C1=O` (stereo not given), the Percent Effect was 7.84%.

As to `CCNC(=O)[C@@H]1C[C@@H](N)CN1C(=O)c1cc2ccccc2[nH]1`, the Percent Effect is 2.18%.

Take `c1ccc(CN2CC[C@@H]3O[C@@H](COCCN4CCCC4)CC[C@@H]32)nc1`: the Percent Effect is 1.72%. The same measure for `O=C(c1ccccc1)N1CC[C@H]2C[C@H](c3nccs3)O[C@@H]2C1`: 0.277%; for `CC(=O)Nc1ccc(CN2C[C@H]3CC[C@@H]2CN(c2ncccn2)C3)cc1`: 3.06%. For the molecule `Cc1nnc2n1CCN(CC(=O)N1CCc3ccccc3C1)C2`, the Percent Effect was 18.8%. On to `Cc1nnc(NC(=O)NC(C)Cn2cccn2)s1` (stereo not given), for which the Percent Effect is -5.8%. As for `CCC(CC)c1nnc(NC(=O)NC(C)Cn2cccn2)s1` (stereo not given), the Percent Effect turned out to be 69.6%. Take `Cn1cnnc1C1CCN(C(=O)CCCOc2ccccc2)CC1`: the Percent Effect stood at -0.13%.

`Cc1ncsc1C(=O)N(Cc1cccs1)C1CC1`: the Percent Effect was -1.87%. As for `O=S1(=O)CCC(N(Cc2nc(-c3ccccn3)no2)Cc2cccs2)C1` (stereo not given), the Percent Effect is -6.38%.

For `CCn1c(SC)nnc1C1CCN(C(=O)N2CCCC2)CC1`, the Percent Effect is -3%. Regarding `CC(NCc1c(C(C)C)nn(C)c1N1CCOCC1)C(N)=O` (stereo not given), the Percent Effect amounted to -6.01%. The same measure for `CC(NCc1c(C(C)C)nn(C)c1N1CCOCC1)C(=O)N(C)C` (stereo not given): 71.4%; for `COCCN1CCC(NCc2cccc(F)c2)C1` (stereo not given): -5.04%. On to `O=C(C1CC1)N1CC[C@H]2[C@@H]1CCC(=O)N2c1ccccc1`, for which the Percent Effect is 6.13%. `Cc1cc(NC(=O)CN2CCc3cncnc3C2)on1`: the Percent Effect is 2.85%. In the case of `COc1c(CNC2CCCN(c3ncccn3)C2)c(C(C)C)nn1C` (stereo not given), the Percent Effect worked out at 67.7%. For `COc1ccccc1OCCc1nnc(NC(=O)C2CC23CCC3)s1` (stereo not given), the Percent Effect worked out at 72.7%. Consider `CCc1noc(CN2CCN(c3nccs3)CC2)n1`, for which the Percent Effect turned out to be 71.8%. For `CC(C(=O)NCc1ccc(N2CCCC2)nc1)S(C)(=O)=O` (stereo not given), the Percent Effect worked out at 59.5%. `Cn1ncc2c(N3CCCN4CCC[C@H]4C3)nc(C(C)(C)C)nc21`: the Percent Effect is 2.18%. The same measure for `CN(Cc1ccccc1)C(=O)CN1CCCC(Cn2cncn2)C1` (stereo not given): 5.08%. Take `Fc1cccc(-c2nc(CN3CCCC3Cn3cccn3)co2)c1` (stereo not given): the Percent Effect is 74.9%. To `CC(C)c1nc(C2CCCN2C(=O)c2cnns2)no1` (stereo not given) belongs -5.71%; to `Cn1cnnc1C1CCN(C(=O)c2cc3c(s2)CCC3)CC1`, -1.59%; to `COCC(=O)NCc1ccc(-c2ncncc2C(=O)N(C)C)cc1`, -3.46%.

Take `O=C1CC[C@H]2CN(Cc3ccc(Cl)s3)CC[C@H]2N1CCc1c[nH]cn1`: the Percent Effect was 0.411%. To `Cn1ccnc1C(=O)N1C[C@@H]2CCN(c3cnccn3)C[C@@H]2C1` belongs 2.7%; to `COc1cc(Cl)ccc1C(=O)NCc1nncn1C`, -10.5%. On to `COCCN1CCC(NCc2ccc(F)cc2F)C1` (stereo not given), for which the Percent Effect turned out to be 83.4%. Turning to `CC(C)c1nn(C)c(N2CCOCC2)c1CNCC(=O)N(C)C`, the Percent Effect was 4.97%. Consider `Cc1ncsc1C(=O)N(Cc1ccccn1)C1CC1`, for which the Percent Effect came out at 75.1%.

Regarding `CS(=O)(=O)N1CC[C@]2(O)CCN(c3cc(C#N)ccn3)C[C@@H]2C1`, the Percent Effect is -1.89%. Take `Cc1nc(CN(Cc2cccs2)C2CCS(=O)(=O)C2)oc1C` (stereo not given): the Percent Effect amounted to 1.07%.

On to `Cn1nc(C#N)c2c1CN(C(=O)c1cccnc1)CCC2`, for which the Percent Effect stood at 11.1%. To `Cc1cccc(CN2CC[C@@H]3[C@@H]2CCN3C(=O)c2cc(C)on2)n1` belongs -0.968%; to `Cc1oncc1C(=O)N1C[C@H]2CCCC(N(C)Cc3cccs3)[C@H]2C1` (stereo not given in full), 0.971%.

Consider `CC(C)CN(C)c1ccc(C(=O)N2CCCC2c2cnn(C)c2)cn1` (stereo not given), for which the Percent Effect was 2.24%. Consider `Cc1cnn(CC2CCCCN2Cc2nc(N)c3ccccc3n2)c1` (stereo not given), for which the Percent Effect was 1.18%. To `NC[C@H]1CC[C@H](c2c(C(N)=O)sc3ccccc32)CC1` belongs -6.86%; to `COc1cccc(OC)c1CNC(Cc1ccsc1)c1ccc(C)cn1` (stereo not given), -1.02%; to `COCC1CC2(CCN(C(=O)c3cccc(C)c3)CC2)CO1` (stereo not given), -6.95%.

For the molecule `CC(NC(=O)C1CCCCC1)c1cc(O)nc(-c2cccnc2)n1` (stereo not given), the Percent Effect stood at 0.0653%. Regarding `c1cnnc(N2CCCC(NCc3nc(-c4cccs4)no3)C2)c1` (stereo not given), the Percent Effect was -1.29%.

As to `CN(C)C(=O)N[C@H]1CN(Cc2ccc3c(c2)OCO3)[C@@H]2CCCO[C@H]12`, the Percent Effect was determined as -1.66%. For the molecule `CNC(=O)c1nc(CN2CCOC(CCCC(C)C)C2)no1` (stereo not given), the Percent Effect is 0.819%.

In the case of `CN(CC(=O)Nc1ccncc1)C1CCCN(c2cccnn2)C1` (stereo not given), the Percent Effect stood at -2.13%.

Consider `Cc1nn(C)c2c(=O)n(CC(=O)NCCC3=CCCCC3)ccc12`, for which the Percent Effect is 2.33%. With `O=C(NCC(F)(F)F)C(c1cccnc1)N1CCCC1` (stereo not given), the Percent Effect is 0.735%. Regarding `O=C(NCc1ccccc1)N1C[C@H]2CCN[C@H]2C1`, the Percent Effect was 2.62%.

In the case of `CCc1nnc(CN2CCCC2Cn2cc(C)cn2)o1` (stereo not given), the Percent Effect stood at 9.78%. Turning to `Cc1ccc(N2CC[C@H]3OCC[C@@]3(C(=O)N3CCCC3)C2)nn1`, the Percent Effect was 1.02%. On to `Cc1ccc(N2C[C@@H]3CN(C(=O)c4ccccc4)CCO[C@@H]3C2)nn1`, for which the Percent Effect is 12.7%. To `Cc1nn(C)c(N(C)C)c1CNCCCN(C)S(C)(=O)=O` belongs -0.817%; to `c1cc(CNCC2CNc3ccnn3C2)cc(Cn2cccn2)c1` (stereo not given), 2.73%; to `CN1CCc2nc(C3CCCN(S(=O)(=O)c4ccccc4)C3)ncc2C1` (stereo not given), -1.11%.

On to `Cc1nn(C)c(N(C)C)c1CNCCCNS(C)(=O)=O`, for which the Percent Effect turned out to be 24.1%. In the case of `CNC(=O)N1CC[C@@H]2CN(CCc3cccc(OC)c3)S(=O)(=O)[C@@H]2CC1`, the Percent Effect worked out at -3.31%. In the case of `CCN(CC1CCOC1)C(=O)c1ccc(N2CCOCC2)c(F)c1` (stereo not given), the Percent Effect is 18.7%.

On to `Cc1cccc(COC[C@]23COC[C@H]2CN(c2ncccn2)C3)n1`, for which the Percent Effect stood at -0.382%.

As for `c1cncc(CN2CC[C@H]3O[C@@H](COCC4CCOCC4)CC[C@H]32)c1`, the Percent Effect came to -0.469%.

In the case of `CCN(CC)S(=O)(=O)N1CCCC(c2ncc3c(n2)CCN(C)C3)C1` (stereo not given), the Percent Effect turned out to be 50.2%. To `Cc1cc(CN2CCN(C(=O)NCc3ccoc3)CC2)no1` belongs -3.89%; to `N#Cc1ccsc1N1CCC(Sc2ccncc2)C1=O` (stereo not given), 4.7%; to `CCCC(=O)N(C)C(c1cccc(F)c1)c1ccccn1` (stereo not given), -2.61%. On to `Cn1nc(C#N)c2c1CN(C(=O)c1ccco1)CCC2`, for which the Percent Effect came to 50.1%. Take `CC(=O)N1CCC(C(=O)N2CCC2c2nc(-c3ccc(C)s3)no2)CC1` (stereo not given): the Percent Effect stood at 56.7%. Turning to `COCCN1C(=O)CO[C@H]2CN(S(=O)(=O)c3ccccc3)C[C@H]21`, the Percent Effect is -1.73%. On to `CCN(CCCNCc1c(C)nn(C)c1N(C)C)S(C)(=O)=O`, for which the Percent Effect was -2.27%.

In the case of `CCC(O)CN1CCN(C(=O)c2cc3ccccc3n2CC)CC1` (stereo not given), the Percent Effect was found to be 84.1%. In the case of `CC(c1nc(C2CC2)no1)N1CCN(c2ccc(C#N)cn2)CC1` (stereo not given), the Percent Effect was 0.106%. Consider `Cc1cccc(C)c1OCCC(=O)N1CCC(c2nncn2C)CC1`, for which the Percent Effect was 3.92%.

As to `Cc1ccc(O)c(CNc2cccc(OCCF)c2)n1`, the Percent Effect was determined as -4.08%. The same measure for `N#Cc1cn[nH]c1NCc1cc(Cl)cc(Cl)c1O`: 8.64%; for `COc1cccc(S(=O)(=O)NC(=O)C2CC(c3ccccc3)=NO2)c1` (stereo not given): 0.405%; for `COc1ccc2nnc(CCCC(=O)NCc3cccn3C)n2n1`: 1.21%. To `c1ccc(Cn2cc(CNCC3CNc4ccnn4C3)cn2)cc1` (stereo not given) belongs 62.4%. The same measure for `Cc1ncc2c(n1)CN(CC(=O)Nc1cc(C)on1)CC2`: 0.514%; for `Cc1nnc(NC(=O)CN(C)C2CCCN(c3cccnn3)C2)s1` (stereo not given): -2.71%. As to `CCCc1nnc(NC(=O)NC(C)Cn2cccn2)s1` (stereo not given), the Percent Effect turned out to be -6.24%. To `NC(=O)c1nc(CN2CCOC(C(F)(F)F)C2)no1` (stereo not given) belongs -0.819%; to `C=Cn1cc(CN2CCC(c3ncc(Cl)cc3S(C)(=O)=O)CC2)c(C)n1`, -5.42%. Consider `Cn1nc(C#N)c2c1CN(C(=O)c1ccnnc1)CCC2`, for which the Percent Effect was 4.65%.

Take `Cc1cnn(CC2CCCN2Cc2nc(C)c3ccccc3n2)c1` (stereo not given): the Percent Effect was 0.13%. With `O=C(NS(=O)(=O)c1cccnc1)C1CC(c2ccccc2)=NO1` (stereo not given), the Percent Effect was 54.1%. On to `CCn1cnnc1CNC(=O)NC(C)c1cccs1` (stereo not given), for which the Percent Effect was -0.56%. To `Cc1ncsc1CN1C[C@@H]2COC[C@]2(C(=O)NCC2CC2)C1` belongs 0.881%; to `COc1c(CNC2CCN(c3ncccn3)CC2)c(C(C)C)nn1C`, 1.66%; to `CC(C)NC(=O)N(C)C(c1cccc(F)c1)c1ccccn1` (stereo not given), -3.48%.

`CN1CCc2nc(C3CCCN(S(=O)(=O)N4CCCC4)C3)ncc2C1` (stereo not given): the Percent Effect was -5.94%. On to `Cc1nnc([C@@]23CCO[C@@H]2CCN(S(C)(=O)=O)C3)o1`, for which the Percent Effect was 14.4%. Take `Cc1nn(C)c(N(C)C)c1CNCCS(C)(=O)=O`: the Percent Effect was 57.4%.

Consider `Cc1cc(CN2CCN(C(=O)NCc3cccs3)CC2)no1`, for which the Percent Effect was -4.93%.

As to `O=C(NCc1ccco1)[C@@H]1CCO[C@@H]2CCN(c3ncccn3)C[C@@H]21`, the Percent Effect is 3.59%. With `O=C(C1=CCCC1)N1CCO[C@H]2[C@@H](OCC3CC3)CC[C@@H]21`, the Percent Effect amounted to 0.105%.

Turning to `COCCc1noc(CN(C)C2CCCN(c3ccc(C)nn3)C2)n1` (stereo not given), the Percent Effect was 0.711%.

With `COCC1CC2(CCN(C(=O)c3ccc(OC)c(Cl)c3)CC2)CO1` (stereo not given), the Percent Effect is -1.65%. To `CC(C)NC(=O)N1CCC2(CC1)C(=O)NCCN2Cc1ccccc1` belongs -4.29%. As to `CC(C(=O)NCc1ccc(N2CCCCC2)nc1)S(C)(=O)=O` (stereo not given), the Percent Effect worked out at -4.1%. Consider `Cc1nn(C)c(C)c1C1COCCN1C(=O)c1ccc(Cl)o1` (stereo not given), for which the Percent Effect came out at 80.8%. Regarding `CCn1cc(S(=O)(=O)NC(=O)CCc2c[nH]c3ccccc23)cn1`, the Percent Effect was found to be 57.5%. Turning to `Cc1cnn(CC2CCCN2Cc2nnc(C(C)C)o2)c1` (stereo not given), the Percent Effect came to 60.5%. Take `CS(=O)(=O)NC[C@]12COC[C@H]1CN(C(=O)c1ccccc1)C2`: the Percent Effect stood at -5.18%. The same measure for `CC(C)N1CCCC2(CCN(Cc3noc(C4CCCC4)n3)C2)C1=O` (stereo not given): 54.2%; for `CCN(CC)CC(=O)N(C)C(c1cccc(F)c1)c1ccccn1` (stereo not given): 0.435%. For `CC(=O)N1CCN(C(=O)c2cc(C(C)C)no2)[C@H]2CS(=O)(=O)C[C@H]21`, the Percent Effect was found to be -1.55%.

For `COc1ccc(CN2C[C@@H]3CN(S(=O)(=O)C4CC4)C[C@@H]3C2=O)cc1`, the Percent Effect turned out to be 2.34%.

Turning to `COc1ccccc1CN1CCC(c2nccc(C)n2)C1` (stereo not given), the Percent Effect was 22%.
